This is a sample that favours compounds with a hit; in the whole collection about 2.6% have one here.
CRFR2-BP antag: antagonists of CRF-binding protein/CRF-R2 receptor complex. inhibition, % at 11.8 µM. 350,000 compounds, 0.59% hits. HEK293 CRF-R2/CRF-BP, CRF-induced calcium fluorescence;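 active = inhibition of the ligand-induced calcium signal above about 50% at the single tested concentration, limit read from the data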
TPT1 inhibitor: C. albicans TPT1 enzyme inhibition | recombinant caTPT1, FP RNA substrate dephosphorylation | 300,000 compounds, 0.81% hits | inhibition, % at 5 µM;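 active = inhibition above the mean of all tested compounds plus 3 SD, set per screening campaign, cut at about 24% in these data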
IDE act: boosts human insulin-degrading enzyme activity in HEK cells | P14735 | FAbeta-B cleavage, fluorescence polarization; 0% vehicle, 100% cell-free pure enzyme wells | activation, % at 5.96 µM | 340,000 compounds, 0.073% hits | AID 493087;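 active = activation above the mean of all tested compounds plus 3 SD, set per screening campaign, cut at about 17% in these data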
Myeloid diff 2: promotes myeloid progenitor differentiation; calls only at 10 µM; ER-HoxA9 myeloid progenitors, lysozyme-GFP differentiation, flow cytometry; 360,000 compounds, 1% hits;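 active = normalized GFP-positive differentiation at or above the plate's own cutoff, the solvent-only control mean plus 3 SD; inconclusive = no clear call, values can overlap the other calls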;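 also: cells exposed to compound for four days before flow analysis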
CRFR2-BP ag: CRF-BP/CRF-R2 complex agonism. HEK293 CRF-R2/CRF-BP, calcium dye fluorescence (FLIPR); percent of saturating CRF peptide response. activation, % at 13.2 µM. 350,000 compounds, 0.46% hits;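 active = activation of at least 50%, plus an integration ratio under a set limit after plate pattern correction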
IDE inh: inhibits human insulin-degrading enzyme in HEK cells; P14735; FAbetaB cleavage, fluorescence polarization; inhibition, % at 5.59 µM; 320,000 compounds, 0.41% hits; AID 434962;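 active = percent inhibition above the average of all tested compounds plus 3 SD, set per screening campaign, cut at about 16% in these data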;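 also: IDE supplied by intact live HEK cells; FP after avidin binding of uncleaved biotin substrate so inhibition keeps polarization high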
A number is an active result; - = inactive; ? = inconclusive; . = no result given; + = active, no number; ! = a repeat was not active.

SMILES | CRFR2-BP antag | TPT1 inhibitor | IDE act | Myeloid diff 2 | CRFR2-BP ag | IDE inh
CCOc1ccc(C(C)=O)cc1CN1C(=O)C(=O)N(CC)C1=O | - | - | - | - | - | -
Cc1sc(-n2c(C)cc(/C=N/n3cnnc3)c2C)c(C#N)c1C | - | - | - | - | - | -
NC1=NC[C@@H](CC2CCCCC2)N1CCc1cc(C(F)(F)F)cc(C(F)(F)F)c1 | - | . | - | - | 77.8 | -
CCOc1ccc(/C=C2\SC(=S)N(CCC(=O)Nc3ccccc3C(=O)O)C2=O)cc1 | 55 | - | - | + | - | -
O=C1C(Cl)=C(Nc2ccccc2)C(=O)c2ccccc21 | 83 | - | - | ? | - | -
O=C(NCc1ccncc1)c1cc(F)c(F)cc1Cl | 59.7 | - | - | - | - | -
COCCCNCCOc1ccccc1-c1ccccc1 | - | - | - | - | - | -
Cc1ccc(C)n1NC(=O)c1ccccc1O | 80 | - | - | - | - | -
COc1cc(NC(=O)c2ccc(C)cc2)ccc1NC(=O)c1cc2ccccc2o1 | - | - | - | + | - | -
CS(=O)(=O)N(CC(=O)N1CCOCC1)c1cc(Cl)ccc1Cl | - | - | - | - | - | -
C=CCOc1ccc(/C=C2\SC(=S)N(NS(=O)(=O)c3ccccc3)C2=O)cc1 | 53 | - | - | - | - | -
COC(=O)c1ccc(CSc2nc3ccccc3c(=O)n2-c2ccc(OC)c(OC)c2)o1 | - | - | - | - | - | -
N#Cc1ccc(S(=O)(=O)N2CCN(C(=O)[C@@H]3CCCN3C(=O)c3cccs3)CC2)cc1 | 79 | . | - | - | - | -
O=C(N/N=C/c1cc2cc3c(cc2nc1Cl)OCO3)c1ccncc1 | - | - | - | - | - | -
COc1ccccc1/C=C/C(=O)OCC(=O)N1CCc2ccccc21 | - | . | - | - | - | -
CC1=C(C(=O)N(C)C)CC(CC(=O)NCCCN(C)C)C(=O)N1Cc1ccc(C(C)(C)C)cc1 (centres undefined) | - | . | . | - | - | .
CCC(C)Sc1cc(-c2nc3cc(C)ccn3c2NC2CCCCC2)ccc1OC (centres undefined) | - | . | - | + | - | -
COc1ccc(CCN2C(=O)CC(Cc3ccccc3)C2=O)cc1OC (centres undefined) | 79.5 | - | - | - | - | -
CCOC(=O)C1(CC2CCCCO2)CCN(Cc2nccn2-c2ccc(OC)cc2)CC1 (centres undefined) | 52.3 | - | - | - | - | -
Cc1ccc(-n2c(Cl)c(Cl)[nH]c(=O)c2=O)cc1 | 50.8 | - | - | - | - | -
O=C(CCc1nc2ccccc2c(=O)[nH]1)Nc1cc(Cl)ccc1N1CCCCC1 | - | . | - | + | - | -
Cn1c(=O)[nH]c(=O)c2c1nc(Br)n2CCCO | - | - | - | + | - | -
CCOC(=O)C[C@H]1c2ccc(C(F)(F)F)cc2S(=O)(=O)N1c1cccc(OC)c1 | - | - | - | - | - | -
COc1ccc(C(=O)C2CCCN(Cc3ccc(C#CCCO)cc3)C2)cc1F (centres undefined) | - | - | - | + | - | -
Cc1nc(C)c(C(=O)OCC(=O)Nc2ccccc2)s1 | - | . | - | - | - | -
SMILES | CRFR2-BP antag | TPT1 inhibitor | IDE act | Myeloid diff 2 | CRFR2-BP ag | IDE inh
Cc1ccc(CN2CCN(C3CCOCC3)CC2CCO)cc1 (centres undefined) | 79.9 | - | - | - | - | -
N#CNC(=Nc1cccc(F)c1)SCc1ccccc1 | 63.7 | - | - | - | - | -
CC(C)N(C(=O)[C@H]1C[C@H](CC(=O)NCc2ccco2)C(=O)N2CCc3c([nH]c4cc(CCC(=O)N(C)C)ccc34)[C@]12C)C(C)C | 60 | . | - | - | - | .
Cc1ccc(N2CC(C(=O)NCc3n[nH]c(=O)c4ccccc34)CC2=O)cc1 (centres undefined) | - | - | - | - | - | -
CC1=Nc2ccc(C)cc2/C1=C/c1c(N)n2oc(C)cc2nc1=O | - | - | - | +! | - | -
O=C(OCCN1C(=O)c2ccccc2C1=O)c1cc(S(=O)(=O)N2CCOCC2)ccc1Cl | - | - | - | - | - | -
CCOC(=O)/C(C#N)=C\c1ccc2c(c1)OCO2 | 110.2 | - | - | - | - | -
CCCn1cc(S(=O)(=O)c2ccc(OC)cc2)c(=O)c2cc(OCC)ccc21 | - | - | - | - | - | -
COc1ccc(S(=O)(=O)NC(=O)C2(C)CCN2C(=O)Cc2ccccc2Cl)cc1 (centres undefined) | . | . | . | - | . | .
CC1(c2nnc(Cc3ccccc3)o2)CC(c2c(Cl)cccc2Cl)=NO1 (centres undefined) | - | - | 39.4 | - | - | -
CCN(CC)CCCNC(=O)CNC(=O)c1nn(-c2ccc(OC)cc2OC)c(=O)c2ccccc12 | - | . | . | - | - | .
Cc1ccc(/C=C2\SC(=S)N(CCCC(=O)N3CCOCC3)C2=O)cc1 | - | - | - | + | - | -
CCN(CC)CC(=O)Nc1ccc([N+](=O)[O-])cc1 | - | - | - | - | - | -
COc1ccc(Nc2nc(-c3ccncc3)nc3ccccc23)cc1 | - | - | - | - | - | -
CC(C)c1cc(NC(=O)c2ccccc2)cc(C(C)C)c1O | 82 | - | - | - | - | -
Cc1nn(-c2ccccc2)c(NC(=O)c2cccs2)c(-c2ccccc2Cl)c1=O | 111.0 | - | . | - | - | -
Cn1c(SCCN2CCCC2)nnc1C1CCN(S(=O)(=O)c2cccc(F)c2)CC1 | - | - | - | - | - | -
CCCNC(=O)c1ccc(N2CCC3(CC2)CC(c2ccccc2)=NO3)c(NC(=O)c2ccccc2)c1 | - | - | - | + | - | -
Cc1ccc(NC(=O)CCCCCC2NC(=O)NC2C)cc1 (centres undefined) | - | - | - | - | - | -
O=C1c2ccccc2C(=O)c2c(/C=C/N3CCCCC3)ccnc21 | - | . | - | + | - | .
COC(=O)CSc1cc([N+](=O)[O-])ccc1NC(=O)OC | - | - | - | + | - | -
CN(Cc1nc(-c2ccccc2)no1)C1CCOCC1 | - | - | - | - | - | -
c1ccc2c(c1)OCCOCCOCCOCCOc1ccccc1OCCOCCOCCO2 | 50 | - | - | - | - | -
COc1ccccc1CNC(=O)COC(=O)COc1ccccc1Cc1ccccc1 | - | - | - | - | - | -
O=C(NNC(=O)c1oc2ccccc2c1-n1cccc1)c1ccco1 | 96.5 | - | - | - | - | -
SMILES | CRFR2-BP antag | TPT1 inhibitor | IDE act | Myeloid diff 2 | CRFR2-BP ag | IDE inh
Cc1cc(/C=C2/SC(=O)N(CC(=O)N3CCOCC3)C2=O)c(C)n1-c1ccccc1F | - | - | - | - | - | -
CCOc1ccc(CN(C)CC(=O)Nc2ccc([N+](=O)[O-])cc2Cl)cc1 | - | - | - | + | - | -
O=C(C1CCC(CNc2nc(=S)[nH]c3ccccc23)CC1)N1CCN(c2ccccn2)CC1 (centres undefined) | - | - | - | + | - | -
O=C(NCCc1ccc2c(c1)OCO2)Oc1ccccc1 | . | . | . | - | . | .
C=CCN(c1ccccc1OC)S(=O)(=O)c1cccc(C(=O)NCc2ccco2)c1 | - | . | - | - | - | -
Cc1c(C(=O)Nc2nccs2)oc2ccc(F)cc12 | - | . | - | - | - | -
O=c1[nH]c(=S)[nH]c2c1C(c1cccc(C(F)(F)F)c1)OC(CCc1ccccc1)C2 (centres undefined) | . | . | . | - | . | .

High-throughput results as filed in PubChem BioAssay.
